According to the supplement of paper PMC4466140:

Legend:
Assay in all cases: SPOT peptide array binding signal intensity (averaged, normalized) (arbitrary units (background-subtracted, floor 0; scale differs between SH3 domains)); higher = stronger binding of the SH3 domain to the peptide
[1] = target: AgAbp1
How it was run: (§1)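 GST-SH3 fusions from four yeast species, purified on glutathione Sepharose, were incubated at 10 μg/ml overnight at 4°C on membranes of synthetic 15-mer peptides in which cysteines were replaced with serines. Binding signal is the normalized, background-subtracted spot intensity averaged over replicates, in domain-specific arbitrary units.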

[2] = target: AgBbc1
How it was run: as §1

[3] = target: AgBem1-D1
How it was run: as §1

[4] = target: AgBzz1-D1
How it was run: as §1

[5] = target: AgBzz1-D2
How it was run: as §1

[6] = target: AgCyk3
How it was run: as §1

[7] = target: AgFus1
How it was run: as §1

[8] = target: AgHof1
How it was run: as §1

[9] = target: AgHse1
How it was run: as §1

[10] = target: AgLsb1
How it was run: as §1

[11] = target: AgLsb4
How it was run: as §1

[12] = target: AgMyo5
How it was run: as §1

[13] = target: AgNbp2
How it was run: as §1

[14] = target: AgRvs167
How it was run: as §1

[15] = target: AgSho1
How it was run: as §1

[16] = target: AgSla1-D1-D2
How it was run: as §1

[17] = target: AgSla1-D3
How it was run: as §1

[18] = target: CaAbp1-D1
How it was run: as §1

[19] = target: CaAbp1-D2
How it was run: as §1

[20] = target: CaBbc1
How it was run: as §1

[21] = target: CaBem1-D1
How it was run: as §1

[22] = target: CaBzz1-D1
How it was run: as §1

[23] = target: CaBzz1-D2
How it was run: as §1

[24] = target: CaCyk3
How it was run: as §1

[25] = target: CaFus1
How it was run: as §1

[26] = target: CaHof1
How it was run: as §1

[27] = target: CaHse1
How it was run: as §1

[28] = target: CaLsb1
How it was run: as §1

[29] = target: CaLsb4
How it was run: as §1

[30] = target: CaMyo5
How it was run: as §1

[31] = target: CaNbp2
How it was run: as §1

[32] = target: CaRvs167
How it was run: as §1

[33] = target: CaRvs167-3
How it was run: as §1

[34] = target: CaSho1
How it was run: as §1

[35] = target: CaSla1-D1-D2
How it was run: as §1

[36] = target: CaSla1-D3
How it was run: as §1

[37] = target: ScAbp1
How it was run: as §1

[38] = target: ScBbc1
How it was run: as §1

[39] = target: ScBem1-D1
How it was run: as §1

[40] = target: ScBzz1-D1
How it was run: as §1

[41] = target: ScBzz1-D2
How it was run: as §1

[42] = target: ScCyk3
How it was run: as §1

[43] = target: ScFus1
How it was run: as §1

[44] = target: ScHof1
How it was run: as §1

[45] = target: ScHse1
How it was run: as §1

[46] = target: ScLsb1
How it was run: as §1

[47] = target: ScLsb2
How it was run: as §1

[48] = target: ScLsb3
How it was run: as §1

[49] = target: ScLsb4
How it was run: as §1

[50] = target: ScMyo3
How it was run: as §1

[51] = target: ScMyo5
How it was run: as §1

[52] = target: ScNbp2
How it was run: as §1

[53] = target: ScPex13
How it was run: as §1

[54] = target: ScRvs167
How it was run: as §1

[55] = target: ScSho1
How it was run: as §1

[56] = target: ScSla1-D1-D2
How it was run: as §1

[57] = target: ScSla1-D3
How it was run: as §1

[58] = target: SpAbp1-D1
How it was run: as §1

[59] = target: SpBbc1
How it was run: as §1

[60] = target: SpBzz1-D1
How it was run: as §1

[61] = target: SpBzz1-D2
How it was run: as §1

[62] = target: SpCyk3
How it was run: as §1

[63] = target: SpHof1
How it was run: as §1

[64] = target: SpHof1-2
How it was run: as §1

[65] = target: SpHof1-3
How it was run: as §1

[66] = target: SpHse1
How it was run: as §1

[67] = target: SpLsb1
How it was run: as §1

[68] = target: SpLsb4
How it was run: as §1

[69] = target: SpMyo1
How it was run: as §1

[70] = target: SpNbp2
How it was run: as §1

[71] = target: SpPex13
How it was run: as §1

[72] = target: SpRvs167
How it was run: as §1

[73] = target: SpSla1-D1-D2
How it was run: as §1

[74] = target: SpSla1-D3
How it was run: as §1

Measured: SPOT peptide array binding signal intensity

DLPLPDLPPEPPTEL
0.5: [6] | [28] | [65]
10.5: [9]
3: [64]
207: [12]
4: [37]
0.333: [32]
9.5: [34]
54.5: [8]
0.75: [30]
2.75: [38]
384: [50]
328: [69]
2.5: [26] | [33]
206: [44]
2: [5] | [16] | [40] | [41] | [42]
1: [27]
≤ 0: [1] | [2] | [3] | [4] | [7] | [10] | [11] | [13] | [14] | [15] | [17] | [18] | [19] | [20] | [21] | [22] | [23] | [24] | [25] | [29] | [31] | [35] | [36] | [39] | [43] | [45] | [46] | [47] | [48] | [49] | [52] | [53] | [54] | [55] | [56] | [57] | [58] | [59] | [60] | [61] | [62] | [63] | [66] | [67] | [68] | [70] | [71] | [72] | [73] | [74]
646: [51]
